For assay [1], the target named is RUNX1 (UniProt Q01196). The assay can be described thus: TF binding intensity (PBM fluorescence), negative control probe (arbitrary fluorescence units); higher = stronger binding. How it is done: (§1)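 gcPBM negative-control 36-bp genomic probes lacking TF binding sites. Each was incubated with recombinant human ETS1 or RUNX1 alone and detected by antibody fluorescence. Values are medians over replicate spots (4 spots for the ETS1-RUNX1 arrays, 3 for the ETS1-ETS1 array). The probes sit in constant array flanks that are not printed.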

Assay [2] has as its target T1, ETS1 (UniProt P14921).
T1 sequence: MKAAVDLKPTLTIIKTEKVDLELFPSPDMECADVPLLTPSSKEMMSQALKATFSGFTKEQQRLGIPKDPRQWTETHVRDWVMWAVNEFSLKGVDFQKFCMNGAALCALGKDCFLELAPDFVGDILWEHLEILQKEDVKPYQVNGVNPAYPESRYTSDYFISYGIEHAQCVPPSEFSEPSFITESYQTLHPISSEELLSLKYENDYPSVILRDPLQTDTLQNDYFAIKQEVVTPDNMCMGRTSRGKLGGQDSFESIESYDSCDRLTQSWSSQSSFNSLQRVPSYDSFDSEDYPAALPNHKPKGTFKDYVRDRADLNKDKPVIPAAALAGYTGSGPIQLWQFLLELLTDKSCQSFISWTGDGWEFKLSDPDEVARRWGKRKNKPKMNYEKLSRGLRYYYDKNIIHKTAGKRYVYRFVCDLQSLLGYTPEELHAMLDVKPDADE
The description is as above. As to the method:
as §1

Chain of RUNX1 (Q01196 whole entry): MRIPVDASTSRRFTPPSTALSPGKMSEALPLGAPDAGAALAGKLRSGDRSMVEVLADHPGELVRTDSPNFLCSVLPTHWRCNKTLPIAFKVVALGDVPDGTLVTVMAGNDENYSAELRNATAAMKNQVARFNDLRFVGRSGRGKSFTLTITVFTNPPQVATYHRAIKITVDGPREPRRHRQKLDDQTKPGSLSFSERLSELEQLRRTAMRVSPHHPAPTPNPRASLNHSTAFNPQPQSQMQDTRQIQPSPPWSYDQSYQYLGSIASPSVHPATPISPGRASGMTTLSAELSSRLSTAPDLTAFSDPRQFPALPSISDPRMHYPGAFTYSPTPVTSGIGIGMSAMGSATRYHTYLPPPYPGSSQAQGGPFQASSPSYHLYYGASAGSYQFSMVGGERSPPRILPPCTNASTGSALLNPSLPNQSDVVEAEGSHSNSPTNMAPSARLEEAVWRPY

The sequence “CTCACACCCAGTCCCAGGAAGCGAGCCCCACGTCGC (protein concentration 2 nM)” had a TF binding intensity in assay [1] of 894. In the case of “GCACACAAGGCAGTGTTTCCGGGACAGAGGGTGGGC (protein concentration 2 nM)”, the TF binding intensity in assay [1] stood at 937. For the sequence “GTCCCGCCTTCTCCGCTTCCGCCACCTCCTACTTAG (protein concentration 2 nM)”, in assay [1], the TF binding intensity was 1160.

Sequence “AAGTAAGCCCCGCCCCGGAACGGGCAGAAGTAGAGG (protein concentration 2 nM)” displayed a TF binding intensity in assay [1] of 1060. “GCAGTCAGCCCTTCCCTTCCTGTCCGTCAACTCCGG (protein concentration 2 nM)” yielded a TF binding intensity in assay [1] of 875.

“GTCCAGGCAAGAAACAGGAAGTGTGTCATGCACAGA (protein concentration 2 nM)”: the TF binding intensity in assay [1] amounted to 870. On the same count and under the same terms, then “TCTGAAGGAGCCGGGCGGAAAGAAGCCGAGGCGCGC (protein concentration 2 nM)”, with 798; and “GGGCCTGCGCGCGCACTTCCGCTCTCCCCTCCGGCT (protein concentration 2 nM)”, with 759. As for “GCTCCATCACCTCCTCTTCCGGTCCCTCCTCTAGGG (protein concentration 2 nM)”, the TF binding intensity in assay [1] was 1160. In assay [1], “ACTACCCTCCGCCCTCTTCCGCCGCCGCCGCCGCCT (protein concentration 2 nM)” had a TF binding intensity of 1200.

In turn, “CGAGCTTAGAAGGCGCTTCCGATGGGCGGAGTTTAG (protein concentration 2 nM)” displayed a TF binding intensity in assay [1] of 742. In turn, “TTGCCCGTCACTTGAGTTCCGCCTCCTCTGCTCCTC (protein concentration 2 nM)” registered a TF binding intensity in assay [1] of 922.

“AGCCCGGGTGACTTGAGAGTAATTAATGTGCAAAGA (protein concentration 10 nM)” returned a TF binding intensity in assay [2] of 106. Regarding “CAGGCTCGACACGGGCGGAACAAACGGGCTCCACTA (protein concentration 2 nM)”, in assay [1], the TF binding intensity is 769. Sequence “CCCTGCAGCGCGTCCTTTCCGGCCCGCCCCATGCAC (protein concentration 2 nM)” gave a TF binding intensity in assay [1] of 922. The same measure, in the same setting: then “GTTCCAGAAACGTCACATCCGGCGCCCGCTCCGCCC (protein concentration 2 nM)”, with 890; and “CCTTTTTCGCCTCCTTTTCCTGCCCCAAGACTAGAG (protein concentration 2 nM)”, with 1290.

The values above are taken from the supplement of paper PMC10681739.
